# T cruzi growth-1 = T. cruzi proliferation inhibition; 77,000 compounds, 5.9% hits; T. cruzi beta-gal in NIH3T3, GalScreen luminescence, 90 h; inhibition, % at 8.34 µM;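 active = mean inhibition above about 93%, with at least 55% of replicates each passing it, limit read from the data, passing the limit was not always enough; inconclusive = only one of those two conditions holds; inactive = neither condition holds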
# C diff HTS = C. difficile growth inhibition | Clostridium difficile clinical isolate growth, OD600, 24 h; active compounds read low | growth activity, negative = inhibition, % at 16 µg/mL (by protocol) | 86,000 compounds, 0.25% hits | AID 1259249;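 active = mean growth activity at or below -80% and every replicate also at or below -80%; inconclusive = mean at or below -80% but some replicate above -80%; inactive = mean growth activity above -80%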
# Pf Dd2 inh = inhibitors of Plasmodium falciparum Dd2 growth | 94,000 compounds, 2.3% hits | P. falciparum Dd2 growth, SYBR Green, 72 h; active compounds read low | AID 1159554 | activity change, % at 10 µM; in the data active = activity change below about -80%; inconclusive = no clear call, values can overlap the other calls
# T cruzi growth-2 = inhibitors of T. cruzi proliferation | shares compounds with T cruzi growth-1 | T. cruzi beta-gal in NIH3T3, GalScreen luminescence, 90 h | inhibition, % at 8.35 µM | 5,600 compounds, 72% hits;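 active = mean replicate inhibition above about 95% and at least 55% of replicates individually reaching it, limit read from the data; inconclusive = only one of the two criteria is met; inactive = neither criterion is met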
# T cruzi growth-3 = inhibitors of T. cruzi proliferation. shares compounds with T cruzi growth-1. T. cruzi beta-gal in NIH3T3, GalScreen luminescence, 90 h. inhibition, % at 2.09 µM. 5,600 compounds, 21% hits. AID 651740;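 active = mean inhibition above about 95%, with at least 55% of replicates also reaching it, limit read from the data; inconclusive = meets just one of the two conditions; inactive = meets neither condition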
# 3T3 cytotox = NIH/3T3 (mouse) viability loss; 5,600 compounds, 14% hits; NIH/3T3 viability, CellTiter-Glo ATP luminescence, 90 h; shares compounds with T cruzi growth-1; cytotoxicity (signal decrease), % at 8.35 µM;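 active = mean signal decrease across replicates above about 35% based on untreated-well scatter, with enough replicates individually passing, limit read from the data; inconclusive = no rule stated though some were filed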
# 3T3 cytotox 2 = NIH/3T3 (mouse) viability loss. shares compounds with T cruzi growth-1. NIH/3T3 viability, CellTiter-Glo ATP luminescence, 90 h. AID 651744. inhibition, % at 24.9 µM. 5,600 compounds, 56% hits;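 active = mean loss of cell viability signal at or above a set limit, and enough replicates individually reaching it; inconclusive = meets only the mean limit or only the replicate share; inactive = meets neither condition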
# Hits are given with their value; i = inactive; ? = inconclusive; nt = not tested or not shown. An excerpt weighted towards active compounds, which were near 6.7% of everything screened.
SMILES,T cruzi growth-1,C diff HTS,Pf Dd2 inh,T cruzi growth-2,T cruzi growth-3,3T3 cytotox,3T3 cytotox 2
C[C@@H]1CN([C@@H](C)CO)S(=O)(=O)c2ccc(C#Cc3ccccc3F)cc2O[C@@H]1CN(C)C(=O)c1ccc2c(c1)OCO2,nt,i,i,nt,nt,nt,nt
COc1cccc(-c2ccc3c(c2)O[C@H](CN(C)Cc2cccnc2)[C@@H](C)CN([C@@H](C)CO)S3(=O)=O)c1,118.9,i,i,105.3,105.5,?,60.4
O=C(Nc1ccc(Cl)cc1)N[C@H]1CC[C@@H](CCn2cc(-c3ccccc3F)nn2)O[C@H]1CO,154,i,i,i,i,i,41
CCC(=O)N(C)C[C@H]1Oc2cc(C#CCC3CCCC3)ccc2S(=O)(=O)N([C@H](C)CO)C[C@H]1C,116,i,i,98,i,44,103
CC(=O)N(C)C[C@H]1Oc2cc(-c3ccc(F)cc3)ccc2S(=O)(=O)N([C@H](C)CO)C[C@@H]1C,i,i,i,nt,nt,nt,nt
C[C@@H]1CN([C@H](C)CO)C(=O)c2cccc(NS(C)(=O)=O)c2O[C@H]1CN(C)C,i,i,i,nt,nt,nt,nt
C[C@H](CO)N1C[C@H](C)[C@@H](CN(C)C(=O)Nc2ccc(C(F)(F)F)cc2)OCCCC[C@H](C)Oc2ccc(NC(=O)Nc3ccccc3)cc2C1=O,nt,i,i,nt,nt,nt,nt
COCC(=O)Nc1ccc2c(c1)[C@H]1C[C@@H](CC(=O)NCc3cccnc3)O[C@@H](CO)[C@H]1O2,i,nt,i,nt,nt,nt,nt
C[C@@H]1CCCCO[C@@H](CN(C)Cc2ccccc2)[C@@H](C)CN([C@@H](C)CO)C(=O)c2cc(NS(=O)(=O)c3ccccc3)ccc2O1,i,nt,i,nt,nt,nt,nt
CCC(=O)N(C)C[C@@H]1Oc2ncc(C3=CCCC3)cc2C(=O)N([C@@H](C)CO)C[C@@H]1C,i,i,i,nt,nt,nt,nt
C[C@H](CO)N1C[C@H](C)[C@H](CN(C)S(=O)(=O)c2cccs2)OCCCC[C@H](C)Oc2ccc(NC(=O)Cc3ccccc3)cc2C1=O,i,i,i,nt,nt,nt,nt
C[C@@H]1CCCCO[C@H](CN(C)Cc2ccc(C(F)(F)F)cc2)[C@@H](C)CN([C@@H](C)CO)C(=O)c2cc(NC(=O)Nc3ccc(F)cc3)ccc2O1,i,nt,i,nt,nt,nt,nt
COc1ccc(-c2ccc([C@H]3[C@H](C#N)N(C(=O)c4cccnc4)[C@H]3CO)cc2)cc1,107,i,-91,108,i,i,31
C[C@H](CO)N1C[C@H](C)[C@H](CN(C)Cc2ccc(C(=O)Nc3ccccc3N)cc2)Oc2ccc(NS(C)(=O)=O)cc2CC1=O,i,i,i,nt,nt,nt,nt
C[C@H](CO)N1C[C@H](C)[C@@H](CN(C)Cc2cccc(F)c2)Oc2cc(-c3ccccc3)ccc2S1(=O)=O,107,i,i,i,i,43,101
OC[C@H]1[C@H](c2ccc(-c3ccccc3F)cc2)[C@H]2CN(Cc3cccnc3)CCCCN21,i,i,i,nt,nt,nt,nt
CCCC#Cc1ccc([C@H]2[C@@H](C#N)N(C(=O)C3CCCCC3)[C@H]2CO)cc1,i,i,i,nt,nt,nt,nt
COc1ccc(NC(=O)N2CCCCN3[C@H](CO)[C@H](c4ccc(-c5ccccc5C)cc4)[C@@H]3C2)cc1,i,i,i,nt,nt,nt,nt
COc1ccc(S(=O)(=O)Nc2ccc3c(c2)CC(=O)N([C@@H](C)CO)C[C@@H](C)[C@@H](CN(C)S(=O)(=O)c2ccc(C)cc2)O3)cc1,i,i,i,nt,nt,nt,nt
COc1cccc(-c2ccc3c(c2)O[C@H](CN(C)Cc2ccncc2)[C@H](C)CN([C@@H](C)CO)S3(=O)=O)c1,nt,i,i,nt,nt,nt,nt
C[C@H]1CN([C@@H](C)CO)S(=O)(=O)c2ccc(C#CC3CC3)cc2O[C@H]1CN(C)C(=O)c1ccncc1,110,i,i,96,i,i,30
C[C@@H]1CCCCO[C@@H](CN(C)CC2CC2)[C@@H](C)CN([C@H](C)CO)C(=O)c2cc(NC(=O)Nc3ccc(C(F)(F)F)cc3)ccc2O1,98.0,i,i,98.6,107.3,i,100.6
Cc1ccc(-c2ccc3c(c2)O[C@H](CN(C)C(=O)Nc2ccc(C(F)(F)F)cc2)[C@@H](C)CN([C@@H](C)CO)S3(=O)=O)cc1,i,i,i,nt,nt,nt,nt
